Laboratory results as given in PubChem BioAssay (Tox21).
Records with an inconclusive call do not appear. Active and inactive are the calls of the source. Unless noted, calls follow the shape of the dose curve; as a rule, active = well fitted curve in the direction sought with a large enough effect in the repeat runs; inconclusive = weak or mixed curves; inactive = no such curve, though single readings can be large; an effect the other way counts as inactive or inconclusive.

Assays:
[1] = qHTS assay to identify small molecule antagonists of the androgen receptor (AR) signaling pathway using the MDA cell line in the presence of 0.5 nM R1881 - cell viability counter screen (AID 1259242); also: nearly all actives have a fitted effect of over 45% in size
Procedure, shortened: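 Viability of MDA-kb2 cells was multiplexed with the luciferase AR readout; after 16 hr with compounds and R1881 at 0.5 nM final, CellTiter-Fluor fluorescence was recorded.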

[2] = biological target: Estrogen receptor (Homo sapiens) (UniProt P03372); experiment: qHTS assay to identify small molecule antagonists of the estrogen receptor alpha (ER-alpha) signaling pathway using the BG1 cell line in the presence of 0.1 nM 17-beta-estradiol (AID 1259244); also: nearly all actives have a fitted effect of over 50% in size; also: potency is read from the fitted curve at half-maximal effect
Procedure, shortened: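 Estradiol at 0.1 nM (final) stimulates the endogenous ER-alpha of VM7Luc4E2 cells carrying an ERE-driven luciferase; compounds are co-incubated 22 h at 37C and luciferase output quantified by luminescence.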

[3] = qHTS assay to identify small molecule HDAC inhibitors (AID 1259364);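 also: wild-type HCT-116 cells with endogenous class I/II HDAC activity; top concentration of the series differs between compounds; nearly all actives have a fitted effect of over 45% in size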
Procedure, shortened: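 Read-out: luminescence of HDAC-Glo I/II reagent, 30 min RT, reflecting class I/II deacetylase activity in whole HCT-116 cells pre-exposed 2 h to DMSO-dissolved compounds.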

[4] = qHTS assay to identify small molecule HDAC inhibitors - cell viability counter screen (AID 1259365); also: series mostly up to about 92 µM; nearly all actives have a fitted effect of over 50% in size
Procedure, shortened: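 CellTiter-Glo luminescence (30 min, room temperature) reported viability after a 2 h compound exposure at 37 C. Cells: wild-type HCT-116, 1,500 per well, seeded the night before.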

[5] = qHTS assay to identify small molecule agonists of the sonic hedgehog signaling (Shh) pathway - cell viability counter screen (AID 1259366); also: nearly all actives have a fitted effect of over 50% in size; also: potency is read from the fitted curve at half-maximal effect
Procedure, shortened: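 Cytotoxicity counter screen: CellTiter-Fluor reagent added after 23 h compound exposure, then 1 h at 37C and fluorescence read. Cells were 3T3 Gli1-Luc, seeded 2,000 per well and dosed 4 h post-plating.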

[6] = qHTS assay to identify small molecule antagonists of the sonic hedgehog signaling (Shh) pathway - cell viability counter screen (AID 1259367); also: nearly all actives have a fitted effect of over 55% in size; also: potency is read from the fitted curve at half-maximal effect
Procedure, shortened: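 After a 4 hr settling period, 3T3 Gli1-Luc cells were treated with DMSO-dissolved chemicals and conditioned medium, kept 24 hr at 37C in 5% CO2, and assayed for viability by CellTiter-Fluor fluorescence following 1 hr reagent incubation.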

[7] = qHTS assay to identify small molecule agonists of the sonic hedgehog signaling (Shh) pathway (AID 1259368; calls by dose curve;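 also: NIH/3T3-derived 3T3Gli1-Luc cells carrying a stable Gli1-driven firefly luciferase reporter; series mostly up to about 92 µM; nearly all actives have a fitted effect of over 15% in size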)
Procedure, shortened: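 A Gli1 transcriptional response element controlled firefly luciferase in 3T3Gli1-Luc cells. Compounds and a positive control were added 4 hr after plating, and cells were incubated a further 24 hr at 37 C before luminescence detection.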

[8] = qHTS assay to identify small molecule antagonists of the sonic hedgehog signaling (Shh) pathway (AID 1259369; calls by dose curve; also: nearly all actives have a fitted effect of over 45% in size; also: potency is read from the fitted curve at half-maximal effect)
Procedure, shortened: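 For antagonist detection, the reporter line received test compounds together with conditioned medium, incubated 24hr at 37 C, 5% CO2, then luminescence was recorded following 30min room-temperature luciferase reagent incubation.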
% is scaled to controls: 0 for no effect and ±100 for the full control effect.

Sequence of Estrogen receptor (Homo sapiens) (P03372 whole entry, looked up): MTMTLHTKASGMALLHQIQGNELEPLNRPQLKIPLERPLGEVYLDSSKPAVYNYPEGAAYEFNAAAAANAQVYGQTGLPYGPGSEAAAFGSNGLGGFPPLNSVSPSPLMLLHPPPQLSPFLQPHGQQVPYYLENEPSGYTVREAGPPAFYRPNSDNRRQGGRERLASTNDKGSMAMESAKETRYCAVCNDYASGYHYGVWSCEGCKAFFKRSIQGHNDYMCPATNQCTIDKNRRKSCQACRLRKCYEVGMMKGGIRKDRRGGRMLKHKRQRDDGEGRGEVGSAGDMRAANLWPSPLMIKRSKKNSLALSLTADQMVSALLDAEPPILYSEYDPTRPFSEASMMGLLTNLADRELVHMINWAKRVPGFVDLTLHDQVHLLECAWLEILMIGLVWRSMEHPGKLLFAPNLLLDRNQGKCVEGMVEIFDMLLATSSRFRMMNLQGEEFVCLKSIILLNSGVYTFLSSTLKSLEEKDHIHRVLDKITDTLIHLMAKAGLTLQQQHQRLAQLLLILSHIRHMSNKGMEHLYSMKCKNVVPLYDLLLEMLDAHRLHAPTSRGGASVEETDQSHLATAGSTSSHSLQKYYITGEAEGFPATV

CCCCCCCC/C=C\CCCCCCCC(=O)N(C)CC(=O)O
inactive: Potency [1] | Potency [2] | Potency [3] | Potency [4] | Potency [5] | Potency [6] | Potency [7] | Potency [8]

Cn1cnc2ncnc(N)c21
inactive: Potency [1] | Potency [2] | Potency [3] | Potency [4] | Potency [5] | Potency [6] | Potency [7] | Potency [8]

Cn1cccc1
inactive: Potency [1] | Potency [2] | Potency [3] | Potency [4] | Potency [5] | Potency [6] | Potency [7] | Potency [8]

C=C/C=C/C=C/CCCCC
inactive: viability change, negative = cytotoxic [1] -0.871% [at 19 µM] | activity change, negative = inhibition [2] -0.135% [at 19 µM] | activity change, negative = inhibition [3] -2.93% [at 19 µM] | activity change, negative = cytotoxicity [4] -0.499% [at 19 µM] | viability change, negative = cytotoxic [5] -4.32% [at 19 µM] | viability change, negative = cytotoxic [6] -2.58% [at 19 µM] | activity change [7] -0.134% [at 18.9 µM, active compounds read high] | activity change, negative = inhibition [8] -23.5% [at 19 µM]

COC(=O)CC(C)CCC=C(C)C (centres undefined)
inactive: Potency [1] | Potency [2] | Potency [3] | Potency [4] | Potency [5] | Potency [6] | Potency [7]

CCCCCCCOC(=O)c1ccc(O)cc1
inactive: Potency [1] | Potency [2] | Potency [3] | Potency [4] | Potency [5] | Potency [6] | Potency [7]
active: Potency [8] 43.3 µM

Oc1cc2ccccc2cc1O
inactive: Potency [1] | Potency [2] | Potency [3] | Potency [4] | Potency [5] | Potency [6] | Potency [7]

C[C@@H]1CC[C@H]2C(C)(C)[C@H]3C[C@@]12CC[C@@]3(C)O
inactive: Potency [1] | Potency [2] | Potency [3] | Potency [4] | Potency [5] | Potency [6] | Potency [7] | Potency [8]

CCCCOC(=O)C(C)CC (centres undefined)
inactive: Potency [1] | Potency [2] | Potency [3] | Potency [4] | Potency [5] | Potency [6] | Potency [7]

CCc1cccc(CC)c1NC(=O)C(=O)O
inactive: Potency [1] | Potency [2] | Potency [3] | Potency [4] | Potency [5] | Potency [6] | Potency [7] | Potency [8]

CCc1cccc(CC)c1N(COC)C(=O)CS(=O)(=O)O
inactive: Potency [1] | Potency [2] | Potency [3] | Potency [4] | Potency [5] | Potency [6] | Potency [7] | Potency [8]

CCc1ccc(O)c(C(C)(C)C)c1
inactive: Potency [1] | Potency [2] | Potency [3] | Potency [4] | Potency [5] | Potency [6] | Potency [7] | Potency [8]

C1CC(COCC2CO2)CCC1COCC1CO1 (centres undefined)
inactive: Potency [1] | Potency [2] | Potency [3] | Potency [4] | Potency [5] | Potency [6] | Potency [7] | Potency [8]

O=S(O)O
inactive: viability change, negative = cytotoxic [1] 4.5% [at 19 µM] | activity change, negative = inhibition [2] -4.06% [at 19 µM] | activity change, negative = inhibition [3] 2.9% [at 19 µM] | activity change, negative = cytotoxicity [4] 2.88% [at 19 µM] | viability change, negative = cytotoxic [5] 2.93% [at 19 µM] | viability change, negative = cytotoxic [6] 0.928% [at 19 µM] | activity change [7] -1.4% [at 18.9 µM, active compounds read high] | activity change, negative = inhibition [8] 12.9% [at 19 µM]

COc1ccc(C#N)cc1
inactive: Potency [1] | Potency [2] | Potency [3] | Potency [4] | Potency [5] | Potency [6] | Potency [7] | Potency [8]

c1ccc(Nc2cccc3ccccc23)cc1
active: Potency [8] 30.6 µM
inactive: Potency [1] | Potency [2] | Potency [3] | Potency [4] | Potency [5] | Potency [6] | Potency [7]

O=C(c1ccccc1)c1cc(Cl)ccc1O
inactive: Potency [1] | Potency [2] | Potency [3] | Potency [4] | Potency [5] | Potency [6] | Potency [7]

COc1cccc(O)c1
inactive: Potency [1] | Potency [2] | Potency [3] | Potency [4] | Potency [5] | Potency [6] | Potency [7] | Potency [8]

CCCCCCCC(OC)OC
inactive: Potency [1] | Potency [2] | Potency [3] | Potency [4] | Potency [5] | Potency [6] | Potency [7] | Potency [8]

CNC(=S)NN
inactive: Potency [1] | Potency [3] | Potency [4] | Potency [7]
active: Potency [2] 48.6 µM | Potency [5] 30.6 µM | Potency [6] 17.2 µM | Potency [8] 3.44 µM

C=CC(=C)CC/C=C(\C)CCC=C(C)C
inactive: viability change, negative = cytotoxic [1] 2.29% [at 19 µM] | activity change, negative = inhibition [2] 3.24% [at 19 µM] | activity change, negative = inhibition [3] 8.2% [at 19 µM] | activity change, negative = cytotoxicity [4] 3.69% [at 19 µM] | viability change, negative = cytotoxic [5] -6.51% [at 19 µM] | viability change, negative = cytotoxic [6] -4.46% [at 19 µM] | activity change [7] 0.047% [at 18.9 µM, active compounds read high]

CC1(C)C(=O)N(CO)C(=O)N1CO
inactive: Potency [1] | Potency [2] | Potency [3] | Potency [4] | Potency [5] | Potency [6] | Potency [7] | Potency [8]

NC(=O)c1nc(-c2cccc(-c3cc(F)ccc3OCC(F)(F)C(F)(F)F)c2)n[nH]1
inactive: Potency [1] | Potency [3] | Potency [4] | Potency [6] | Potency [7]
active: Potency [2] 54.5 µM | Potency [8] 3.06 µM

OCCCS
inactive: Potency [1] | Potency [2] | Potency [3] | Potency [4] | Potency [5] | Potency [6] | Potency [7] | Potency [8]

CC(C)=CCCC(C)CCOC(=O)C(C)C (centres undefined)
inactive: Potency [1] | Potency [2] | Potency [3] | Potency [4] | Potency [5] | Potency [6] | Potency [7] | Potency [8]

CCC(=O)OCCc1ccccc1
inactive: Potency [1] | Potency [2] | Potency [3] | Potency [4] | Potency [7]
